Source: PubChem BioAssay
The list is not random: actives were taken first. Their share in the collection is about 4.6%.
TIM10 inh: TIM10 yeast growth inhibition. S. cerevisiae TIM10 strain growth, BacTiter-Glo luminescence, 24 h. inhibition, % at 10 µM. actives 1.4% (n = 330,000);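 active = inhibition of 40% or more at the single tested concentration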;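 also: wild-type TIM10 isogenic control strain grown at permissive 25 °C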
NLRP3 yeast inh: blocks the NALP3 inflammasome reconstituted in yeast | AID 2825 | inhibition, % at 10 µM | Yeast reconstituted NLRP3/ASC/caspase-1, beta-gal luminescence, 24 h | actives 0.39% (n = 330,000);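 active = inhibition of 50% or more; inactive = inhibition below 50%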;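 also: plate controls were induced DMSO wells for no effect and uninduced yeast grown without galactose for full effect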
tim23-1 inh: tim23-1 yeast growth inhibition | inhibition, % at 20 µM | actives 1.3% (n = 330,000) | S. cerevisiae tim23-1 growth, BacTiter-Glo luminescence, 24 h;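 active = growth inhibition of the mutant yeast at or above 50%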;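 also: temperature-sensitive mutant grown at 25 °C; plate controls were DMSO-treated mutant yeast for no effect and medium wells lacking yeast for full effect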
PfHsp90 set2: inhibits growth of yeast expressing Plasmodium falciparum Hsp90. AID 504621. inhibition, % at 9.4 µM. S. cerevisiae expressing PfHsp90, BacTiter-Glo ATP, 48 h; yeast lacking PDR1 and PDR3 efflux regulators. actives 0.32% (n = 310,000);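 active = every replicate shows inhibition above about 80%, whatever the replicate mean, limit read from the data; inconclusive = mean inhibition reaches the set limit but some replicate falls short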;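 also: 0% = DMSO neutral controls and 100% = 20 µM radicicol positive controls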
tim10-1 inh: growth inhibitors of tim10-1 mutant yeast; inhibition, % at 20 µM; actives 2.2% (n = 330,000); S. cerevisiae tim10-1 ts strain growth, BacTiter-Glo, 24 h; AID 463190;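 active = inhibition of at least 40%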;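 also: mutant grown at 25 °C; 0% = DMSO wells with yeast and 100% = wells holding no yeast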
SKKanGAS inh: inhibitors of SKKanGAS S. pyogenes growth in kanamycin (SK-promoter or general growth effect) | BacTiter-Glo, 6 h | actives 1.3% (n = 300,000) | AID 1662 | inhibition, % at 7.5 µM;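 active = mean replicate score, as percent of positive control median, at least 50; inconclusive = mean below 50 but one replicate at or above 50; inactive = mean and every replicate below 50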;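 also: strain carries kanamycin resistance gene driven by streptokinase promoter and grows in 40 µg/ml kanamycin; loss of luminescence reflects streptokinase promoter inhibition or plain growth inhibition; 0% = median of DMSO wells and 100% = positive control at its reference dose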
tim10-1 conf: tim10-1 yeast growth inhibition, confirmed; shares compounds with tim10-1 inh; S. cerevisiae tim10-1 ts strain growth, BacTiter-Glo, 24 h; inhibition, % at 20 µM; actives 56% (n = 7,400); AID 463213;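 active = inhibition of yeast growth at or above a set limit in either of two repeat tests at 20 µM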;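 also: tim10-1 mutant grown at permissive 25 °C to find synthetic lethal compounds; 0% = DMSO yeast wells and 100% = medium wells without yeast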
Active calls of the source: *.

COC(=O)c1ccc(/C=C/c2ccc3cccc(OC(C)=O)c3n2)cc1 was read as TIM10 inh 20.4, NLRP3 yeast inh 16.8, tim23-1 inh 19.4, PfHsp90 set2 -33.9, tim10-1 inh 40.0, SKKanGAS inh 52.8* and tim10-1 conf 24.1.
N#Cc1ccc(C(=O)NC23CC4CC(CC(C4)C2)C3)cc1 was read as TIM10 inh 8.2, NLRP3 yeast inh 24.9, tim23-1 inh 26.3, PfHsp90 set2 -31.2, tim10-1 inh 40.6*, SKKanGAS inh -3.2 and tim10-1 conf 3.5.
`CCSC(=O)CCCCCCCCCCCO` gave TIM10 inh 15.4, NLRP3 yeast inh 48.6, tim23-1 inh 26.2, PfHsp90 set2 12.0, tim10-1 inh 40.3*, SKKanGAS inh 2.7 and tim10-1 conf 36.4*.
For Cc1cccc(NC(=O)c2ccc([N+](=O)[O-])s2)n1 the results were TIM10 inh 34.5, NLRP3 yeast inh 6.9, tim23-1 inh 38.0, PfHsp90 set2 3.0, tim10-1 inh 60.8*, SKKanGAS inh 0.3 and tim10-1 conf 57.7*.
Cc1cccc(NC(=S)NC(=O)c2ccc(Br)o2)c1C was read as TIM10 inh -2.3, NLRP3 yeast inh 45.0, tim23-1 inh -1.3, PfHsp90 set2 14.0, tim10-1 inh -4.4 and SKKanGAS inh 2.5.
For c1ccc(-c2cn3nc(-c4ccccc4)sc3n2)cc1 the results were TIM10 inh -0.2, NLRP3 yeast inh 21.6, tim23-1 inh -4.6, PfHsp90 set2 0.2, tim10-1 inh 15.8 and SKKanGAS inh -4.1.
Screening CN(Cc1ccccc1)C(=O)Cn1c(=O)c2cccn2c2cccnc21 returned TIM10 inh -1.3, NLRP3 yeast inh -8.3, tim23-1 inh 26.8, PfHsp90 set2 -1.6, tim10-1 inh 31.4 and SKKanGAS inh -10.7.
For Nc1ccccc1Nc1cc(-c2ccccc2)nn1-c1cccc(Cl)c1 the results were TIM10 inh 20.1, NLRP3 yeast inh 21.9, tim23-1 inh 48.3, PfHsp90 set2 33.7, tim10-1 inh 44.5*, SKKanGAS inh 45.7 and tim10-1 conf 15.8.
For CC(=O)Nc1cccc(C(=O)/C=C/c2ccc(F)cc2)c1 the results were TIM10 inh 32.8, NLRP3 yeast inh 24.9, tim23-1 inh 20.8, PfHsp90 set2 -12.0, tim10-1 inh 40.7*, SKKanGAS inh -5.5 and tim10-1 conf 30.9*.
CC(=O)[C@H]1[C@H](C#N)C[C@H]2[C@@H]3CC=C4C[C@@H](O)CC[C@]4(C)[C@H]3CC[C@@]21C was read as TIM10 inh 35.8, NLRP3 yeast inh 8.7, tim23-1 inh 38.6, PfHsp90 set2 -5.2, tim10-1 inh 40.6*, SKKanGAS inh 4.1 and tim10-1 conf 33.9*.
`COc1ccc(CC(=O)NCC2CCCN(Cc3ccccc3Cl)C2)cc1` (configuration not stated) gave TIM10 inh 1.9, NLRP3 yeast inh 8.1, tim23-1 inh 13.5, PfHsp90 set2 3.4, tim10-1 inh 12.1 and SKKanGAS inh -2.1.
Screening CC(=O)Nc1ccccc1OCC(=O)c1cc(C)n(Cc2cccs2)c1C returned TIM10 inh 15.5, NLRP3 yeast inh -7.8, tim23-1 inh 18.9, tim10-1 inh 48.4*, SKKanGAS inh 4.7 and tim10-1 conf 19.0.
`COc1ccc([C@H]2[C@H]3C=CC[C@@H](C)[C@@H]3C(=O)N2Cc2ccccc2)cc1Cl` gave TIM10 inh 30.5, NLRP3 yeast inh 12.1, tim23-1 inh 38.3, PfHsp90 set2 -17.2, tim10-1 inh 42.3*, SKKanGAS inh 21.9 and tim10-1 conf 30.0.
Cc1ccc(C(=O)N2CCN(c3cccc(C)c3C)CC2)o1 was read as TIM10 inh 8.3, NLRP3 yeast inh 19.0, tim23-1 inh 25.8, PfHsp90 set2 -42.9, tim10-1 inh 22.3 and SKKanGAS inh 3.5.
Cc1cc(C)n(-c2cc(N3CCOCC3)nc(-c3ccccc3)n2)n1 was read as TIM10 inh 26.1, NLRP3 yeast inh 5.5, tim23-1 inh 36.2, PfHsp90 set2 -12.8, tim10-1 inh 52.4*, SKKanGAS inh 3.4 and tim10-1 conf 12.6.
For CC(NC(=O)c1ccccc1NC(=O)CN1CCc2ccccc2C1)c1ccccc1 (configuration not stated) the results were TIM10 inh 12.5, NLRP3 yeast inh 21.5, tim23-1 inh 41.3, PfHsp90 set2 -3.8, tim10-1 inh 36.5 and SKKanGAS inh 11.3.
